# From PubChem BioAssay AID1159580 (chemical genetic matrix, 2015)
# Screen size: about 5,500 compounds; about 2,000 (36%) were called active. Another 18% or so got no clear call; they are omitted. The list shows a part of the results. Values without a mark were called inactive. Cut-off read from the data, not from the text of the source: active = normalized growth mostly below about 0.91 (no sharp cut-off); inconclusive = no clear call, values can overlap the other calls; inactive = mostly above about 0.92.
# Assay: chemical genetic growth profiling, strain panel (AID 1159580);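 note: tested at 20 µM; growth read once vehicle control cultures reached saturation at 30 °C; 1 = growth at the plate median or of vehicle wells; lower values mean less growth of the strain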
# Conditions: S. cerevisiae deletion strains, growth OD
compound,measurement,setting,value
O=C1C(Cl)=C(Oc2cc(Cl)c(Cl)cc2Cl)C(=O)c2ccccc21,normalized growth,"locus YAR019C, strain CDC15, stronger effect = lower value",0.215 (active)
same,normalized growth,"locus YBR136W, strain MEC1, stronger effect = lower value",0.516 (active)
same,normalized growth,"locus YDL017W, strain CDC7, stronger effect = lower value",0.912
same,normalized growth,"locus YDL028C, strain MPS1, stronger effect = lower value",0.936
same,normalized growth,"locus YDL101C, strain DUN1, stronger effect = lower value",0.524 (active)
same,normalized growth,"locus YDL132W, strain cdc53, stronger effect = lower value",0.41 (active)
same,normalized growth,"locus YDL214C, strain PRR2, stronger effect = lower value",0.114 (active)
same,normalized growth,"locus YDR052C, strain DBF4, stronger effect = lower value",0.546 (active)
same,normalized growth,"locus YDR054C, strain cdc34, stronger effect = lower value",0.133 (active)
same,normalized growth,"locus YDR477W, strain SNF1, stronger effect = lower value",0.125 (active)
same,normalized growth,"locus YER123W, strain YCK3, stronger effect = lower value",0.122 (active)
same,normalized growth,"locus YER133W, strain GLC7, stronger effect = lower value",0.126 (active)
same,normalized growth,"locus YFL009W, strain cdc4, stronger effect = lower value",0.922
same,normalized growth,"locus YFL029C, strain CAK1, stronger effect = lower value",0.236 (active)
same,normalized growth,"locus YFR003C, strain YPI1, stronger effect = lower value",0.941
same,normalized growth,"locus YFR019W, strain FAB1, stronger effect = lower value",0.104 (active)
same,normalized growth,"locus YFR028C, strain CDC14, stronger effect = lower value",0.149 (active)
same,normalized growth,"locus YGR040W, strain KSS1, stronger effect = lower value",0.14 (active)
same,normalized growth,"locus YGR052W, strain FMP48, stronger effect = lower value",0.126 (active)
same,normalized growth,"locus YGR092W, strain DBF2, stronger effect = lower value",0.352 (active)
same,normalized growth,"locus YHR030C, strain SLT2, stronger effect = lower value",0.122 (active)
same,normalized growth,"locus YHR079C, strain IRE1, stronger effect = lower value",0.333 (active)
same,normalized growth,"locus YHR082C, strain KSP1, stronger effect = lower value",0.148 (active)
same,normalized growth,"locus YHR205W, strain SCH9, stronger effect = lower value",0.125 (active)
same,normalized growth,"locus YIL147C, strain SLN1, stronger effect = lower value",0.938
same,normalized growth,"locus YJL095W, strain BCK1, stronger effect = lower value",0.114 (active)
same,normalized growth,"locus YJL128C, strain PBS2, stronger effect = lower value",0.11 (active)
same,normalized growth,"locus YJL157C, strain FAR1, stronger effect = lower value",0.303 (active)
same,normalized growth,"locus YJR016C, strain ILV3, stronger effect = lower value",0.917
same,normalized growth,"locus YJR066W, strain TOR1 (second series), stronger effect = lower value",0.119 (active)
same,normalized growth,"locus YJR066W, strain TOR1, stronger effect = lower value",0.12 (active)
same,normalized growth,"locus YKL048C, strain ELM1, stronger effect = lower value",0.658 (active)
same,normalized growth,"locus YKL067W, strain YNK1, stronger effect = lower value",0.32 (active)
same,normalized growth,"locus YKL101W, strain HSL1, stronger effect = lower value",0.38 (active)
same,normalized growth,"locus YKL193C, strain SDS22, stronger effect = lower value",0.174 (active)
same,normalized growth,"locus YKL203C, strain TOR2, stronger effect = lower value",0.13 (active)
same,normalized growth,"locus YLR113W, strain HOG1, stronger effect = lower value",0.171 (active)
same,normalized growth,"locus YLR133W, strain CKI1, stronger effect = lower value",0.294 (active)
same,normalized growth,"locus YLR403W, strain SFP1, stronger effect = lower value",0.197 (active)
same,normalized growth,"locus YML070W, strain DAK1, stronger effect = lower value",0.105 (active)
same,normalized growth,"locus YMR001C, strain CDC5, stronger effect = lower value",0.11 (active)
same,normalized growth,"locus YMR205C, strain PFK2 (second series), stronger effect = lower value",0.538 (active)
same,normalized growth,"locus YMR277W, strain FCP1, stronger effect = lower value",0.117 (active)
same,normalized growth,"locus YNL006W, strain LST8, stronger effect = lower value",0.95
same,normalized growth,"locus YNL020C, strain ARK1, stronger effect = lower value",0.555 (active)
same,normalized growth,"locus YNL183C, strain NPR1, stronger effect = lower value",0.128 (active)
same,normalized growth,"locus YNL207W, strain RIO2, stronger effect = lower value",0.537 (active)
same,normalized growth,"locus YNL222W, strain SSU72, stronger effect = lower value",0.522 (active)
same,normalized growth,"locus YNL307C, strain MCK1 (second series), stronger effect = lower value",0.246 (active)
same,normalized growth,"locus YOL078W, strain AVO1, stronger effect = lower value",0.161 (active)
same,normalized growth,"locus YOL136C, strain PFK27, stronger effect = lower value",0.11 (active)
same,normalized growth,"locus YOR061W, strain CKA2, stronger effect = lower value",0.519 (active)
same,normalized growth,"locus YOR119C, strain RIO1, stronger effect = lower value",0.118 (active)
same,normalized growth,"locus YOR231W, strain MKK1, stronger effect = lower value",0.294 (active)
same,normalized growth,"locus YOR329C, strain SCD5, stronger effect = lower value",0.94
same,normalized growth,"locus YPL031C, strain PHO85, stronger effect = lower value",0.225 (active)
same,normalized growth,"locus YPL153C, strain RAD53, stronger effect = lower value",0.318 (active)
same,normalized growth,"locus YPL204W, strain HRR25, stronger effect = lower value",0.327 (active)
same,normalized growth,"locus YPL209C, strain IPL1, stronger effect = lower value",0.581 (active)
same,normalized growth,"locus YPL256C, strain CLN2, stronger effect = lower value",0.183 (active)
same,normalized growth,"locus YPR025C, strain CCL1, stronger effect = lower value",0.543 (active)
same,normalized growth,"locus YPR111W, strain DBF20, stronger effect = lower value",0.897
same,normalized growth,"strain TSCII, stronger effect = lower value",0.345 (active)
